Measurements taken from PubChem BioAssay.
The source made the active and inactive calls.

What was measured:
[1] = optical density shifts of acrAB sulA E. coli – strain DRC41, OD650, 48 h, E. coli filamentation inducer project, primary screen (AID 1152); settings: higher = more signal, called active from +8 up or from −8 down;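 also: E. coli MC1000 strain DRC41 lacking acrAB efflux pump and sulA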
[2] = probe aLefty1 binding on compound microarray – biochemical, small-molecule microarray, 635/667 nm fluorescence, primary screen (AID 1153); settings: higher = more signal;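 also: score merges spot fluorescence with signal-to-noise ratio from the scanned slide images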
[3] = plasmodial surface anion channel blockers, osmotic lysis – cell-based, P. falciparum Indochina, OD700, 1 h, primary screen (AID 1154); settings: P. falciparum Indochina infected RBC osmotic lysis, higher = more signal, called active from +8 up or from −8 down
[4] = plasmodial surface anion channel blockers, osmotic lysis – cell-based, P. falciparum Indochina, OD700, 2 h, primary screen (AID 1155);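 also: lysis reports solute entry through the parasite surface anion channel PSAC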; settings: P. falciparum Indochina infected erythrocytes, higher = more signal, called active from +8 up or from −8 down
[5] = changes in parasitized red cell lysis, either direction – P. falciparum Indochina, OD700, 3 h, PSAC antagonist project, primary screen (AID 1156); settings: P. falciparum-infected erythrocytes, osmotic lysis, higher = more signal, called active from +8 up or from −8 down
[6] = plasmodial surface anion channel blockers, osmotic lysis – cell-based, P. falciparum Indochina, OD700, 18 h, primary screen (AID 1157); settings: P. falciparum Indochina infected erythrocytes, osmotic lysis OD700, 18 h; higher = more signal, called active from +8 up or from −8 down
[7] = S6 kinase pathway phospho-S6 level changes – cell-based, A549, cytoblot, luminescence, serum-stimulated, primary screen (AID 1158); settings: 5 h, higher = more signal;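 also: serum-stimulated A549 lung adenocarcinoma cells; signal is phosphorylated S6 detected by cytoblot immunostaining with HRP secondary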
[8] = molecular target: NADPH oxidase 2 (Homo sapiens) (UniProt P04839); assay: compounds shifting NOX2 Amplex Red fluorescence – cell-based, HEK293-NOX2, PMA-stimulated, NOX inhibitor project, primary screen (AID 1159); settings: 45 min, higher = more signal, called active from +8 up or from −8 down; also: test concentration not given here
Sequence of NADPH oxidase 2 (Homo sapiens) (P04839 whole entry, looked up): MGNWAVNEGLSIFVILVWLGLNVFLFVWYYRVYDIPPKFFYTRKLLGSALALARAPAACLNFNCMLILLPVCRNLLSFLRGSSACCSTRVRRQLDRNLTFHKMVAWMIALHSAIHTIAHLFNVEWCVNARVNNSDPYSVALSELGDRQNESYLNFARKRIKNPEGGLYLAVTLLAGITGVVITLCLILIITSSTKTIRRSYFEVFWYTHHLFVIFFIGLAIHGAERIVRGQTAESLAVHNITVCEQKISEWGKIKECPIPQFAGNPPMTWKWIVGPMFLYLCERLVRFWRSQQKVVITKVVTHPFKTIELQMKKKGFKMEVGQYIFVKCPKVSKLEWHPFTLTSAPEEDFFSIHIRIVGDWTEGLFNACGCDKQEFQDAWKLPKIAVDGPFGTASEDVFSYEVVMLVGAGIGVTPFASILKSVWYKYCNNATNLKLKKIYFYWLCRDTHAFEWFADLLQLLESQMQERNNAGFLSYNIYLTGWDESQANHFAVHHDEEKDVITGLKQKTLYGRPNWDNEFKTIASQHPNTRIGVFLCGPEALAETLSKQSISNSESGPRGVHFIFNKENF

[9] = molecular target: NADPH oxidase 4 (Homo sapiens) (UniProt Q9NPH5); assay: compounds shifting NOX4 Amplex Red fluorescence – cell-based, HEK293-NOX4, tetracycline-induced, NOX inhibitor project, primary screen (AID 1160); settings: HEK293-NOX4, Amplex Red H2O2 fluorescence, 45 min; higher = more signal, called active from +8 up or from −8 down
Sequence of NADPH oxidase 4 (Homo sapiens) (Q9NPH5 whole entry, looked up): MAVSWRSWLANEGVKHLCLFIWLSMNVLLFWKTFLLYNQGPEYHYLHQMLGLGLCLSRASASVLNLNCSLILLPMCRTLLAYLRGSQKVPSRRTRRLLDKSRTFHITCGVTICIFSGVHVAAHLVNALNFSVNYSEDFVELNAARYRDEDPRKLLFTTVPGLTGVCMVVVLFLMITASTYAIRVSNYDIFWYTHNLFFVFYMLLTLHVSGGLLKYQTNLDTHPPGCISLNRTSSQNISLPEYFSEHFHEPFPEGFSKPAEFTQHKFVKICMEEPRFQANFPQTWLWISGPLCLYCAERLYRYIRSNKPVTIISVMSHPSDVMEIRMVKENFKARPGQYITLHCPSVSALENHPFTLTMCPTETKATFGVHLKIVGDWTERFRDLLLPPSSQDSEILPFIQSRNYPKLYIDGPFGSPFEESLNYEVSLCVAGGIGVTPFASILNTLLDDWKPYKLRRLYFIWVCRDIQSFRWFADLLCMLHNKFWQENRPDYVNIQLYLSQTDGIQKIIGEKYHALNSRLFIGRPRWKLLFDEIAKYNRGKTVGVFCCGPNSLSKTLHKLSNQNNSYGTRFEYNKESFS

[10] = molecular target: NADPH oxidase 5 (Homo sapiens) (UniProt Q96PH1); assay: compounds shifting NOX5 Amplex Red fluorescence – cell-based, HEK293-NOX5, NOX inhibitor project, primary screen (AID 1161); settings: HEK293-NOX5, ionomycin, 45 min, higher = more signal
Sequence of NADPH oxidase 5 (Homo sapiens) (Q96PH1 whole entry, looked up): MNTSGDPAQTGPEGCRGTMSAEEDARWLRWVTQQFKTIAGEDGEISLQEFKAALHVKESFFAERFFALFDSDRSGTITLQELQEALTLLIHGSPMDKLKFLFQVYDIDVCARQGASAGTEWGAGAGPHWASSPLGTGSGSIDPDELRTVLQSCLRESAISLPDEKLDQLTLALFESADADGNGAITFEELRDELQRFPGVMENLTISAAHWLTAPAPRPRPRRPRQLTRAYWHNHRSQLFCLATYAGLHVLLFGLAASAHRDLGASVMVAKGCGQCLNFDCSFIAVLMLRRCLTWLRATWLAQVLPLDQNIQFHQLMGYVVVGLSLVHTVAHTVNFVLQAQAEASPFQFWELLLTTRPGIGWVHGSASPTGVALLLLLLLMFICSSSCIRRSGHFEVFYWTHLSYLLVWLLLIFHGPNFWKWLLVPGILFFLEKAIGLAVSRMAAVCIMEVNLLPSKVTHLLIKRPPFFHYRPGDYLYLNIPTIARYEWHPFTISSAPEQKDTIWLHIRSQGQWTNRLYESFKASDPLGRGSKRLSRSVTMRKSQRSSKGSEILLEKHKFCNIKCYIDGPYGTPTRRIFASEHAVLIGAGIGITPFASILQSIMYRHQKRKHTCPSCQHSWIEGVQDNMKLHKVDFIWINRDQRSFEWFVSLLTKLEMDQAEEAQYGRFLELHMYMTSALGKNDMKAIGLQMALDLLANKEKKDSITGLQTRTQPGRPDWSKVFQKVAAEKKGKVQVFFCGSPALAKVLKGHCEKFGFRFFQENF

SMILES | z-score [1] | composite z-score [2] | z-score [3] | z-score [4] | z-score [5] | z-score [6] | z-score [7] | z-score [8] | z-score [9] | z-score [10]
CCOC(=O)C1=CCC(c2ccccc2)N(S(=O)(=O)CC[Si](C)(C)C)C1 (stereo not given) | -0.348 (inactive) | -0.147 | 2.49 (inactive) | 0.767 (inactive) | -0.0704 (inactive) | 0.561 (inactive) | -0.215 | 0.183 (inactive) | 0.976 (inactive) | -0.179
CCCCc1cn(C[C@H](Cc2ccccc2)NC(=O)N[C@H](CO)CCc2oc(C(C)=O)c(C(=O)OC)c2C(=O)OC)nn1 | 0.135 (inactive) | 0.086 | 1.66 (inactive) | -0.983 (inactive) | 1.21 (inactive) | -0.496 (inactive) | 0.847 | -4.81 (inactive) | -2.87 (inactive) | -2.48
CCCC=C(CCC)[C@@H](NS(=O)(=O)c1cccs1)c1ccc(C(=O)OC)cc1 | -1.35 (inactive) | 0.133 | 1.19 (inactive) | 0.0633 (inactive) | 1.28 (inactive) | 0.567 (inactive) | -1.13 | -0.547 (inactive) | -3.59 (inactive) | 0.708
C=CCC(OC(C)=O)[C@@H]1[C@@H](N(Cc2cccc3ccccc23)C(=O)c2ccc(-c3ccccc3)cc2)c2cc(OCCCO)ccc2N1C(=O)Cc1ccc(OC)cc1 (stereo not given in full) | 0.571 (inactive) | -0.277 | 0.177 (inactive) | -0.172 (inactive) | -1.02 (inactive) | 0.0144 (inactive) | 0.904 | -1.6 (inactive) | 0.32 (inactive) | 0.0661
COc1cc(OC)c(C(O)C2C=CC3C(=O)NC(=O)C3N2Nc2ccc(Cl)cc2Cl)cc1Br (stereo not given) | -2.02 (inactive) | 0.689 | 4.81 (inactive) | 1.4 (inactive) | -0.372 (inactive) | 1.84 (inactive) | -0.924 | -0.603 (inactive) | -5.17 (inactive) | -1.12
COCCOC(=O)N1C(=O)[C@@]2(c3cc(C#Cc4ccc(OC)cc4)ccc31)[C@H](C(=O)N1CCCCCCC1)[C@H]1C(=O)O[C@H](c3ccccc3)[C@H](c3ccccc3)N1[C@@H]2c1ccc(OCCO)cc1 | 2.43 (inactive) | 2.36 | 7.28 (inactive) | 1.09 (inactive) | 0.478 (inactive) | 0.442 (inactive) | 1.93 | 0.453 (inactive) | 0.266 (inactive) | -0.169
CCOC1=C2C(CN(S(=O)(=O)c3ccc(C)cc3)C2c2ccc(C)cc2)C2C(=O)N(c3ccccc3)C(=O)C2C1 (stereo not given) | -0.0859 (inactive) | 0.0839 | 1.87 (inactive) | 1.24 (inactive) | 0.398 (inactive) | 0.855 (inactive) | -0.258 | 1.12 (inactive) | 0.103 (inactive) | -0.229
C=CC[C@@]1(C(N)=O)N=C(c2ccc(OCCCO)cc2)O[C@@H]1c1ccccc1CN=[N+]=[N-] | 0.0347 (inactive) | 0.571 | 21.5 (active) | 4.04 (inactive) | 2 (inactive) | -0.413 (inactive) | 2.43 | -0.934 (inactive) | 0.313 (inactive) | -0.802
O=C1OCCC/C=C\[C@H]2OC34C=CCN(CCN5CCOCC5)C(=O)[C@H]3N(CCCO)C(=O)[C@@H]4C12 (stereo not given in full) | -0.478 (inactive) | -0.284 | 2.38 (inactive) | 0.351 (inactive) | -0.893 (inactive) | -0.352 (inactive) | -0.181 | 1.18 (inactive) | 0.481 (inactive) | 2.27
CC(C)(C)OC(=O)CC[C@@]1(C(=O)NCCN2CCOCC2)N=C(c2ccc(OCCCO)cc2)O[C@@H]1c1ccccc1N=[N+]=[N-] | 0.0974 (inactive) | 0.266 | 31.4 (active) | 28 (active) | 3.73 (inactive) | 5.67 (inactive) | -0.249 | -2.91 (inactive) | 0.765 (inactive) | -1.73
[N-]=[N+]=NCc1ccccc1C[C@@]1(C(=O)NCC(O)CO)N=C(c2ccc(OCCCO)cc2)O[C@@H]1c1ccccc1N=[N+]=[N-] (stereo not given in full) | 0.458 (inactive) | 0.668 | 30.8 (active) | 28.7 (active) | 1.29 (inactive) | 7.41 (inactive) | 0.345 | -0.00841 (inactive) | 1.21 (inactive) | 0.427
COc1ccc(C(=O)Nc2cccc(CN3C(=O)[C@]4(O[C@H](CCO)[C@@H]([Si](C)(C)c5ccc(OC)cc5)[C@@H]4C)c4ccccc43)c2)cc1 | -0.172 (inactive) | 0.0698 | 2.54 (inactive) | 1.45 (inactive) | 0.374 (inactive) | 1.85 (inactive) | -0.59 | -6.65 (inactive) | -2.74 (inactive) | -3.1
CC(C)N1C(=O)[C@@]2(Cc3ccccc31)c1ccccc1C(=O)N(C1CCCCC1)[C@H]2c1ccc(CO)cc1 | 0.04 (inactive) | -0.101 | 0.206 (inactive) | 0.195 (inactive) | 0.516 (inactive) | 0.378 (inactive) | 0.0252 | 0.111 (inactive) | 0.217 (inactive) | -0.638
COc1ccc([Si](C)(C)[C@@H]2[C@@H](CC(=O)N3Cc4ccccc4C[C@H]3CO)O[C@]3(C(=O)N(C)c4c(Br)cc(C)cc43)[C@H]2C)cc1 | 0.0945 (inactive) | 0.297 | 9.71 (active) | 2.3 (inactive) | 0.392 (inactive) | 1.9 (inactive) | 2.09 | 0.0136 (inactive) | 0.0254 (inactive) | -0.0526
CCOC(=O)C[C@H]1[C@H](OC(=O)c2cc3ccccc3oc2=O)[C@@H](NC(=O)C2CCCCC2)c2cc(OCCCO)ccc2N1C(=O)c1ccccc1 | 1.67 (inactive) | -0.147 | 0.388 (inactive) | -0.269 (inactive) | 0.342 (inactive) | -1.4 (inactive) | 1.18 | -0.341 (inactive) | 0.609 (inactive) | 0.305
Cc1ccc(S[C@]2(C(=O)NCC(C)C)CC(=O)N(Cc3cc(C(F)(F)F)cc(C(F)(F)F)c3)[C@@H]2c2ccc(CO)cc2I)cc1 | -0.336 (inactive) | 0.12 | 2.53 (inactive) | -0.449 (inactive) | 0.767 (inactive) | 0.278 (inactive) | -0.301 | 2.07 (inactive) | -1.39 (inactive) | -0.95
COC(=O)[C@@]1(Cc2ccc(OC)cc2)[C@H]2c3cc(C(=O)N(C)C)n(Cc4cccc5ccccc45)c3C[C@H]2CN1C(=O)c1ccccc1 | -1.27 (inactive) | 0.468 | 2.33 (inactive) | -0.206 (inactive) | 1.19 (inactive) | -1.39 (inactive) | 2.11 | -3.14 (inactive) | -1.83 (inactive) | -4.62
CC(C)(C)OC(=O)CC[C@@]1(C(N)=O)N=C(c2ccc(OCCCO)cc2)O[C@@H]1c1ccccc1 | -0.795 (inactive) | 0.345 | 5.46 (inactive) | 0.431 (inactive) | 0.726 (inactive) | 0.299 (inactive) | -0.0683 | -0.414 (inactive) | 0.492 (inactive) | -0.0961
COCCOC(=O)N1C(=O)[C@@]2(c3cc(C#CCNC(N)=O)ccc31)[C@H](C(=O)NC[C@H](O)c1ccccc1)[C@H]1C(=O)O[C@H](c3ccccc3)[C@H](c3ccccc3)N1[C@@H]2c1ccccc1OCCO | -0.119 (inactive) | 1.28 | 2.05 (inactive) | 0.35 (inactive) | 0.927 (inactive) | 0.317 (inactive) | 0.239 | 1.91 (inactive) | 1.63 (inactive) | -0.63
CC1CC/C=C\[C@H]2OC34C=CCN(C(C)(C)C)C(=O)[C@H]3N(CCCCCCO)C(=O)[C@@H]4C2C(=O)O1 (stereo not given in full) | 0.0837 (inactive) | -0.0501 | 0.375 (inactive) | 0.794 (inactive) | 0.39 (inactive) | 0.771 (inactive) | -0.0989 | 0.959 (inactive) | -0.0389 (inactive) | 1.77
O=C1OCCC/C=C\[C@H]2OC34C=CCN(Cc5ccccc5)C(=O)[C@H]3N(CCCCCCO)C(=O)[C@@H]4C12 (stereo not given in full) | 1.19 (inactive) | -0.0576 | 2.96 (inactive) | 0.141 (inactive) | 0.59 (inactive) | 0.524 (inactive) | 0.0169 | 1.12 (inactive) | 0.279 (inactive) | 1.88
COC(=O)[C@@]1(Cc2ccccc2)[C@H]2c3cc(C(=O)N4CCCC4)n(Cc4nc5ccccc5[nH]4)c3C[C@H]2CN1C(=O)c1ccccc1 | -1.31 (inactive) | 1.06 | 3.2 (inactive) | 0.541 (inactive) | 2.65 (inactive) | 0.959 (inactive) | -0.25 | 0.311 (inactive) | -0.142 (inactive) | -3
CO[C@H]1O[C@H](CO)[C@@H](OC(=O)Nc2ccc(Br)cc2)[C@H](OC(=O)c2cc3ccccc3[nH]2)[C@H]1OC(=O)c1cc2ccccc2[nH]1 | 1.99 (inactive) | 0.12 | 1.39 (inactive) | -1.16 (inactive) | -0.368 (inactive) | -0.464 (inactive) | 1.16 | -2.75 (inactive) | -0.642 (inactive) | -2.04
C[C@@]1([C@@H](NC(=O)c2ccccc2)c2ccc(-c3ccccc3)cc2)C[C@H]1C1CCCCC1 | -2.22 (inactive) | 0.476 | -0.118 (inactive) | 0.28 (inactive) | 0.833 (inactive) | 0.888 (inactive) | 0.994 | -0.658 (inactive) | -1.06 (inactive) | -0.782
O=C(NCc1ccccc1)[C@@]1(Cc2ccccc2)N=C(c2ccc(OCCCO)cc2)O[C@H]1c1ccccc1 | 0.179 (inactive) | 0.609 | 13.5 (active) | 2.11 (inactive) | 1.5 (inactive) | 0.86 (inactive) | -0.0312 | -1.28 (inactive) | 0.98 (inactive) | 0.756
COc1ccc(C(O)C2C=CC3C(=O)NC(=O)C3N2Nc2ccccn2)c2ccccc12 (stereo not given) | -1.07 (inactive) | -0.0625 | 0.496 (inactive) | 0.437 (inactive) | -0.139 (inactive) | 0.977 (inactive) | -0.841 | -0.387 (inactive) | -3.5 (inactive) | -2.08
